L3MBTL1 block: qHTS Assay for the Inhibitors of L3MBTL1; Potency, µM (titrated, usually from 57.1 µM), for the others: top-dose activity, negative = inhibition, hits mostly inhibitors; Lethal(3)malignant brain tumor-like protein 1 (Homo sapiens), Q9Y468; AID 485360, 2010; AlphaScreen L3MBTL1–H3K9me1 peptide binding; hit rate 0.66% among 230,000; further: nearly all actives have a fitted effect of over 60% in size
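Read-out is AlphaScreen signal from streptavidin donor and nickel chelate acceptor beads (10 ug/mL final each) bridging L3MBTL1 (50 nM) and biotinylated K9-monomethylated H3(1-15) peptide (75 nM), after 30 min compound exposure at room temperature.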
TDP1 inh: qHTS Assay for Inhibitors of Tyrosyl-DNA Phosphodiesterase (TDP1). Tyrosyl-DNA phosphodiesterase 1 (Homo sapiens), Q9NUW8. recombinant TDP1, AlphaScreen DNA substrate cleavage. Potency, µM (top dose mostly 130 µM), for inactives: at the highest dose activity change, negative = inhibition, most hits filed as inhibitors. hit rate 0.28% among 350,000; further: nearly all actives have a fitted effect of over 40% in size
Target sequence (Q9NUW8 whole entry, looked up): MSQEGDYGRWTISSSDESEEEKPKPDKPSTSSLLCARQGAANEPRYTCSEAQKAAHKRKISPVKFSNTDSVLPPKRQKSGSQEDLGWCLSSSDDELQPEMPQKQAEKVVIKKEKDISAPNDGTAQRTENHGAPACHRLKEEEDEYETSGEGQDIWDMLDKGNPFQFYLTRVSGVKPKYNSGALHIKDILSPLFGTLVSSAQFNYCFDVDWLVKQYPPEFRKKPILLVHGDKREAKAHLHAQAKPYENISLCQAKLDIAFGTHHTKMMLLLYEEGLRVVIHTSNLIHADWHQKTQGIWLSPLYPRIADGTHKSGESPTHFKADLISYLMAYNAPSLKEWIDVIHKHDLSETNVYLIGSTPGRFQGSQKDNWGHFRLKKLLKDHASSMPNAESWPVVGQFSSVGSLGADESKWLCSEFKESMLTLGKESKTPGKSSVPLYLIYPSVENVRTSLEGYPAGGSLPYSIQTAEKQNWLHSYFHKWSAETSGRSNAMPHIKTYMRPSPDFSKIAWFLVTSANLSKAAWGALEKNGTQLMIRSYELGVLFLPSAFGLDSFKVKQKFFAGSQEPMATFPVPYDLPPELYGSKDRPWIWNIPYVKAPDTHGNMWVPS
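Signal: AlphaScreen proximity between streptavidin donor and anti-FITC acceptor beads on intact substrate. Reaction: Tdp1 1 nM, substrate 15 nM final, 5 min RT after 15 min compound preincubation.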
APEX1 inh: qHTS Assay for Inhibitors of the Human Apurinic/apyrimidinic Endonuclease 1 (APE1) | Potency, µM (top dose mostly 65.8 µM), without a hit: at the top dose activity change, negative = inhibition, actives largely listed as inhibitors | recombinant APE1, TAMRA/BHQ-2 abasic DNA cleavage fluorescence | AID 2517, 2012 | hit rate 0.35% among 350,000;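 further: plate controls were vehicle for no effect and reference inhibitor for full effect; nearly all actives have a fitted effect of over 55% in size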
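APE1 at 0.75 nM final was preincubated with compound 15 min at room temperature, then 50 nM double-stranded THF abasic-site substrate (5'-TAMRA/3'-BHQ-2) was added. Fluorescence (ex 525/em 598 nm) was read kinetically; third-minus-first read gave activity.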
RECQ1 inh: qHTS Assay for Inhibitors of RecQ-Like Dna Helicase 1 (RECQ1) | RECQ1 DNA unwinding, red fluorescence kinetic read | hit rate 0.54% among 240,000 | ATP-dependent DNA helicase Q1 (Homo sapiens), P46063 | Potency, µM (titrated, usually from 57.3 µM), for inactives: at the highest dose activity, negative = inhibition, usual class: inhibitors;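 further: plate controls were vehicle for no effect and no enzyme for full effect; nearly all actives have a fitted effect of over 30% in size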
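50 nM RECQ1T1 preincubated 15 min with compound in Tris pH 8.0 buffer with MgCl2, DTT, Tween-20 and 2.5 ug/ml poly(dI-dC); started with 200 nM TAMRA/BHQ-2 forked duplex and 2 mM ATP. Unwinding read as fluorescence (525/598 nm), two reads 2 h apart.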
BLM inh: qHTS Assay for Inhibitors of Bloom's syndrome helicase (BLM); Potency, µM (top dose mostly 56.1 µM), for the others: at the top dose activity change, negative = inhibition, actives largely listed as inhibitors; recombinant BLM DNA unwinding, fluorescence dequenching; hit rate 0.2% among 350,000; AID 2528, 2010; RecQ-like DNA helicase BLM (Homo sapiens), P54132;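 further: plate controls were vehicle for no effect and no enzyme for full effect; nearly all actives have a fitted effect of over 35% in size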
JMJD2E inh: qHTS Assay for Inhibitors of Human Jumonji Domain Containing 2E (JMJD2E) | Lysine-specific demethylase 4E (Homo sapiens), B2RXH2 | JMJD2E catalytic domain, FDH-coupled NADH fluorescence (FDH is formaldehyde dehydrogenase) | Potency, µM (doses to about 57.1 µM), for the others: at the top dose activity change, negative = inhibition, most hits filed as inhibitors | hit rate 1.6% among 230,000 | AID 2147, 2009; active means well fitted inhibition curve with a large enough effect, not every such curve was filed as active; inconclusive means small, poorly fitted or top-dose-only effect, or another doubt; inactive means no such curve, though single readings can be large or run the other way;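 further: 0% = wells with enzyme and -100% = buffer wells without enzyme; nearly all actives have a fitted effect of over 50% in size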
* hit, by the source's call; i = inactive; ? = inconclusive; . = no result given; ! = not confirmed by another sample; [ ] = dose if it differs, or a comment. Shown is part of a subset that was picked to be rich in hits. Unless noted, the call rests on the fitted dose curve; in most records, active means well fitted curve in the direction sought with a large enough effect; inconclusive means small, poorly fitted or top-dose-only effect, or another doubt; inactive means no such curve, though single readings can be large; an effect the other way counts as inactive or inconclusive. Unless noted, on the % scale 0 is the no-effect control and ±100 the full control effect; potency means the concentration at half of the fitted maximal effect.

SMILES | L3MBTL1 block | TDP1 inh | APEX1 inh | RECQ1 inh | BLM inh | JMJD2E inh
Cc1ccc(NC(=O)CN2C(=O)S/C(=C\c3cc(Cl)c(OCC(=O)O)c(Cl)c3)C2=O)cc1 | 0% | . | 7.5µM* | . | ? | .
CSC1=N/C(=C\c2ccc(C)o2)C(=O)S1 | 28µM* | -6% | 3% | 5% | -4% | -1%
O=C(N/N=C/c1ccc([N+](=O)[O-])s1)c1cccc(Br)c1 | -4% | -13% | 22µM* | -10% | -17% | 3%
Fc1ccc(Nc2ccc3ccccc3n2)c(F)c1 | . | 5% | 0% | -20% | -3% | 22µM*
Cc1oc(-c2ccc(Cl)cc2)cc1-c1nn2c(-c3ccco3)nnc2s1 | -12% | ? | ? | 32µM* | -22% | -13%
COc1cccc(CNc2ccc(N3CCCCC3)cc2)c1OC | 20µM* | 15% | -3% | -6% | -10% | 11µM*
Cc1ccc(C(=O)N2CCc3ccccc3C2)cc1S(=O)(=O)N1CCOCC1 | . | 4% | 37% | . | -4% | .
NN1C(=O)c2cccc3c(C(=O)O)ccc(c23)C1=O | 2% | 5% | -7% | -6% | 5% | -1%
O=C(O)CC/C(=C\c1cc([N+](=O)[O-])ccc1Cl)c1nc2ccccc2s1 | 2% | 5% | -4% | 4% | 0% | -3%
O=C1NC(=S)N(C(=O)c2ccc(F)cc2)/C1=C/c1ccccc1 | -19% | 1% | 6% | 0% | 22µM* | -3%
CCC(CC)C1C(C#N)=C(N)Oc2cc(C)oc(=O)c21 (centres undefined) | . | 2% | 17% | -11% | -5% | 0%
CCOc1ccc(Nc2nc(NCC3CCCO3)c3ccccc3n2)cc1 (centres undefined) | . | 7% | 14% | ? | 28µM* | -14%
Fc1ccc(Nc2nc(NCc3ccco3)nc3nccnc23)cc1 | . | 0% | . | . | . | .
C=CCn1c(SCc2nc3sc(C(=O)O)c(C)c3c(=O)[nH]2)nnc1-c1ccccc1 | -19% | . | 15% | i | -10% | 5%
COc1ccc(-c2[nH]n(-c3ccc([N+](=O)[O-])cc3)c(=O)c2C=NCc2ccncc2)cc1 | 15% | 5% | 5% | -11% | 7.9µM* | -4%
NNc1ccc(Cc2ccc(Cl)cc2Cl)nn1 | 13µM* | 3% | -7% | -2% | -4% | ?
COc1ccc(C2Nc3ccccc3C(=O)N2Cc2ccccc2)cc1COc1ccccc1OC (centres undefined) | . | 3% | . | . | . | .
Nc1ccc(O)c(-c2nc3ccccc3s2)c1 | ? | ? | -11% | -5% | -26% | ?
NC(=S)N/N=C/c1ccccc1O | ? | 9% | 6% | i | -1% | ?
COc1ccc(CCC(=O)NC2CC(=O)N(c3ccc(F)cc3)C2)cc1 (centres undefined) | . | -3% | . | . | 2% | .
COc1ccccc1NC(=S)NNC(=O)c1nn(C)c(C)c1Cl | . | 12% | 0% | ? | 0% | 14µM*
N[C@@H]1CCN(O)C1=O | . | -8% | 3.5µM*! | -2% | -11% | -15%
COc1ccc(CNc2oc(/C=C/c3cc(OC)c(OC)c(OC)c3)nc2C#N)cc1 | . | -5% | . | . | -11% | .
CCOC(=O)c1ccc(-n2c(O)c(/C=N/NC(=O)C3COc4ccccc4O3)c3ccccc3c2=O)cc1 (centres undefined) | -4% | 11% | -4% | -5% | -2% | 25µM*
Cc1cc(C)c(S(=O)(=O)/N=C2\C=C(NS(=O)(=O)c3ccccc3)C(=O)c3ccccc32)c(C)c1 | . | . | -20% | . | -12% | .
SMILES | L3MBTL1 block | TDP1 inh | APEX1 inh | RECQ1 inh | BLM inh | JMJD2E inh
CC1CCC(O)C/C1=C\C=C1/CCCC2(C)C1CCC2C(C)/C=C/C(C)C(C)C (centres undefined) | . | 11% | -4% | -16% | -6% | .
Nc1c(C(=O)Nc2ccc(Br)cc2)sc2nc(-c3ccncc3)ccc12 | . | 22µM* | . | . | -4% | .
CN(Cc1ccccc1)c1nc(-c2ccc(F)cc2)cc(C(F)(F)F)n1 | . | 22µM* | . | . | -3% | .
COc1ccccc1N(CC(=O)NCc1ccco1)S(=O)(=O)c1ccc(C)cc1 | . | . | 21µM* | . | -30% | .
CCNc1nc(NCC)n2c(SCC(=O)Nc3ccc(C)c(C)c3)nnc2n1 | 28µM* | -8% | ? | . | . | .
CCc1nc2oc3cc(OC)ccc3c(=O)c2c(=O)n1-c1ccccc1 | . | 2% | -5% | -6% | -2% | 4%
COc1ccc(Nc2cc(O)c3ncccc3c2)cc1 | 32µM* | . | 8% | . | . | .
O=C1NCCCC1C(=O)N/N=C/c1cc([N+](=O)[O-])ccc1O (centres undefined) | -8% | 7% | 23% | 2% | 1% | 10µM*
COc1cccc(/C=N/NC(=O)CNC(=O)COc2ccccc2)c1O | -1% | . | -3% | -4% | 1% | 8.9µM*
CCN(CC)S(=O)(=O)c1cccc(N=NC2=C(O)CCCC2=O)c1 | -2% | 3% | -2% | ? | -5% | -11%
Cc1ccc(NC(=O)CSc2nnc(-c3cccc([S+](=O)([O-])N4CCCC4)c3)n2-c2ccccc2)cc1 | . | . | 49% | . | . | .
Cc1ccc(C(=O)Oc2ccc(C(=O)COC(=O)C3CC(=O)N(Cc4ccco4)C3)cc2)cc1 (centres undefined) | ? | ? | 32µM* | -29% | -28% | 7%
CC(=O)N1CCOc2ccc(S(=O)(=O)NCc3ccc(F)cc3)cc21 | . | 45µM* | ? | . | -9% | .
CO[C@H]1C=CO[C@@]2(C)Oc3c(C)c(O)c4c(O)c(c5c(nc6cc(C)ccn65)c4c3C2=O)NC(=O)/C(C)=C\C=C[C@H](C)[C@H](O)[C@@H](C)[C@@H](O)[C@@H](C)[C@H](OC(C)=O)[C@@H]1C | . | . | -1% | . | . | .
N#Cc1nc(NCC(F)F)c2ncn(-c3cc(F)cc(F)c3)c2n1 | . | -1% | . | . | . | .
CC(=O)Nc1ccc(SCC(c2ccccc2)N2CCN(C)CCC2=O)cc1 (centres undefined) | . | 6% | 20% | -12% | 4% | .
Cc1cccc(C2CN(C)CCc3c2cc(O)c(O)c3Cl)c1 (centres undefined) | -10% | -5% | -10% | 0% | . | 13µM*
Cc1ccc(NC(=O)Cc2ccc(-n3c(C)nc4cccnc43)cc2)c(Cl)c1 | . | 8% | . | . | -1% | .
